The campaign covered roughly 59,000 compounds. About 6,200 (11%) were called active. Another 9% or so got no clear call; they are omitted. Rule as the data show it: active = max dye-equivalent concentration above about 10 nM; inconclusive = mostly about 1.1 nM to 9.6 nM; inactive = weaker than that. Only a selection was taken, and actives are over-represented in it overall.

The assay can be described thus: qHTS Assay for Spectroscopic Profiling in 4-MU Spectral Region. The settings on record: compound autofluorescence, 340/450 nm, 4-MU equivalents; active compounds read high. From the text: NIH Molecular Libraries Screening Centers Network [MLSCN] NIH Chemical Genomics Center [NCGC] […] Occasionally, the artifactual effect may originate from the compounds own spectral or other biophysical properties which generally tend to track its assay concentration. Pre-screening/profiling the library with respect to the compounds spectral properties should help one exclude false positives early on. While the most informative fluorescent profiling data set is obtained by performing a full excitation and emission scan of each well by using a monochromator-based plate reader, such an approach is practical only on a very limited scale as scanning each well requires long time. An alternative approach, applied here, is to perform plate reader scans using selected excitation and emission wavelength pairs to generate a multidimensional relational database that correlates compound concentration and the respective relative fluorescence intensity at a given wavelength set. A standard curve of 4-methylumbelliferone (4-MU) present on each plate as six-point concentration series, was used to compute a normalized fluorescence response, termed dye-equivalent concentration, for each compound at each concentration.
NCGC Assay Protocol Summary: Buffer: 100 mM Tris buffer, pH 8.0 Dye standard plate: The wells in columns 1 through 4 of a Kalypsys polypropylene 1536-well compound plate were filled with standard solutions of fluorophore corresponding to the spectral region of interest. Solutions of 4-MU were placed in the following wells: A1, B1: 3 mM, A2, B2: 300 uM, A3, B3: 30 uM, A4, B4: zero (DMSO), C1, D1: 3 uM, C2, D2: 900 nM, C3, D3: 300 nM, C4, D4: zero (DMSO). Assay Steps: Six uL of buffer were dispensed to 1536-well Greiner black plates. Compounds and dye standards (23 nL) were transferred via Kalypsys PinTool. The plates were incubated for 15 min at room temperature, and then read on ViewLux (Perkin-Elmer) High-throughput CCD imager using 340 nm and 450 nm excitation and emission filter set. Keywords: NIH Roadmap, MLSCN, MLI, MLSMR, qHTS, NCGC, Fluorescent Profiling, 4MU, 4-MU
A general note: qHTS replaces the single test concentration by a dilution series.
On to `CCOC(=O)c1[nH]c2ccc(OC)cc2c1NC(=O)CCN1CCN(Cc2ccccc2)CC1`, for which the max dye-equivalent concentration was 57 nM (active).

Take `Cc1nn(Cc2ccccc2)c(Cl)c1C(=O)OC1CCOC1=O` (configuration not stated): the max dye-equivalent concentration entry is “inactive”.

With `CCn1c(COc2ccc(OC)cc2)nnc1SCC(=O)Nc1cc(OC)ccc1OC`, the max dye-equivalent concentration entry is “inactive”.

Consider `COc1ccc(Cn2c(=O)sc3ccccc32)cc1OC`, for which the max dye-equivalent concentration entry was “inactive”.

Turning to `CC1CCCC(NC(=O)CSc2nccn2C)C1C` (configuration not stated), the max dye-equivalent concentration entry is “inactive”.

Consider `CCCCOC(=O)c1[nH]c(C)c(C(=O)OC)c1C`, for which the max dye-equivalent concentration is 360 nM (active).

For `C=CCNc1nnc(C)c2ccccc12`, the max dye-equivalent concentration result was “inactive”.

As for `N#Cc1cccc(-c2nc3cnc(N4CCNCC4)nc3n(C3CC3)c2=O)c1`, the max dye-equivalent concentration was 300 nM (active).

Turning to `COc1ccc(N2C(=O)c3cccc4cccc(c34)C2=O)nn1`, the max dye-equivalent concentration is 160 nM (active).

Regarding `Clc1ccc(C=Nc2ccc3c(c2)Cc2ccccc2-3)c(Cl)c1`, the max dye-equivalent concentration result was “inactive”.

As to `Cc1ccnc(NC(=O)c2ccc(NC(=O)c3ccco3)cc2)c1`, the max dye-equivalent concentration entry is “inactive”.

In the case of `Nc1nc2n(n1)C(c1ccco1)CC(c1ccc(Cl)c(Cl)c1)N2` (configuration not stated), the max dye-equivalent concentration entry is “inactive”.

Regarding `Nc1cc(=O)nc(SCc2ccccc2)n1Cc1ccco1`, the max dye-equivalent concentration entry is “inactive”.

As to `COc1ccc(-n2ncc3c(N4CCCc5ccccc54)ncnc32)cc1`, the max dye-equivalent concentration was 39 nM (active).

`CC1CC(C)CN(CC(=O)Nc2ccc(S(N)(=O)=O)cc2)C1` (configuration not stated): the max dye-equivalent concentration entry was “inactive”.

Turning to `COc1ccc(S(=O)(=O)N2CCCCC2)cc1Br`, the max dye-equivalent concentration entry is “inactive”.

Consider `O=C(CNC(=O)c1ccc(Cl)cc1Cl)NCC(=O)Nc1ccccc1N1CCOCC1`, for which the max dye-equivalent concentration entry is “inactive”.

In the case of `O=C(Nc1cccnc1)c1ccc2c(c1)OCO2`, the max dye-equivalent concentration result was “inactive”.

As to `CCCc1[nH]nc2c1C(c1c(C)nn(-c3ccccc3)c1Cl)C(C#N)=C(N)O2` (configuration not stated), the max dye-equivalent concentration entry is “inactive”.

Regarding `CC(=O)Oc1ccc2c(C)c(CC(C)O)c(=O)oc2c1` (configuration not stated), the max dye-equivalent concentration is 15000 nM (active).

With `Cc1ccc(/C(=C/CN2CCCC2)c2ccccn2)cc1`, the max dye-equivalent concentration result was “inactive”.

With `COC(=O)COc1ccc2oc(=O)cc(C)c2c1`, the max dye-equivalent concentration was 25 nM (active).

`CCOC(=O)c1cc(-c2ccc(Cl)s2)nc2c1c(C)nn2C`: the max dye-equivalent concentration was 180 nM (active).

Regarding `COCCn1c(=O)c(-c2cccs2)nc2cncnc21`, the max dye-equivalent concentration is 74 nM (active).

For `CC(=O)Nc1ccc(S(=O)(=O)NCCc2ccccc2)cc1`, the max dye-equivalent concentration result was “inactive”.

For the compound `CCCSC1=C(C#N)C(c2ccccc2C)C(C(=O)OC)C(=O)N1` (configuration not stated), the max dye-equivalent concentration result was “inactive”.

Regarding `CS(=O)(=O)N1CCC2(CC1)CN(Cc1cc(C(F)(F)F)cc(C(F)(F)F)c1)C2`, the max dye-equivalent concentration entry was “inactive”.

With `O=C(NCc1ccccn1)c1cc2ccccc2oc1=O`, the max dye-equivalent concentration is 22 nM (active).

Consider `COCCn1c(CN2CCC(Cc3ccccc3)CC2)nc2c1c(=O)n(C)c(=O)n2C`, for which the max dye-equivalent concentration result was “inactive”.

As to `COc1ccc(Oc2ncc3nc(-c4ccc(F)cc4)c(=O)n(C)c3n2)cc1`, the max dye-equivalent concentration result is “inactive”.

`Cc1cc2c(=O)n(C)c(SCC(=O)c3cc4ccccc4o3)nc2s1`: the max dye-equivalent concentration entry was “inactive”.

As for `COc1ccc2[nH]c3cc4c(=O)c5cc(OC)ccc5[nH]c4cc3c(=O)c2c1`, the max dye-equivalent concentration result is “inactive”.

On to `CCn1c(CNC(=O)c2ccc(OC)c(OC)c2)nnc1SCC(=O)Nc1ccccc1`, for which the max dye-equivalent concentration result is “inactive”.

As to `COc1ccc(-n2nnnc2SCC(=O)c2ccc(OC)c(OC)c2)cc1`, the max dye-equivalent concentration result was “inactive”.

Turning to `N#Cc1c2c(c(-c3ccccc3)[nH]c1=O)CCCC2`, the max dye-equivalent concentration is 16 nM (active).

With `Nc1ccc(SCCN2C(=O)c3ccccc3C2=O)cc1`, the max dye-equivalent concentration result is “inactive”.

On to `CCCc1nc(-c2ccccc2O)n(-c2ccccc2)n1`, for which the max dye-equivalent concentration entry was “inactive”.

In the case of `CC(C)CCNC(=O)CN(C(=O)Cn1nnc(-c2ccc(F)cc2)n1)C1CCCC1`, the max dye-equivalent concentration entry was “inactive”.

As for `Cc1ccc(-c2noc(-c3ccccc3C(=O)NCC3CCCO3)n2)cc1` (configuration not stated), the max dye-equivalent concentration result was “inactive”.

In the case of `O=c1c(-c2ccc(F)cc2)nc2cnc(N3CCOCC3)nc2n1-c1ccccc1`, the max dye-equivalent concentration was 23 nM (active).

As to `O=C(CCC(=O)c1cccs1)NCc1ccccc1`, the max dye-equivalent concentration entry is “inactive”.

On to `COc1ccc(OCCCON2C(=O)c3ccccc3C2=O)cc1`, for which the max dye-equivalent concentration result was “inactive”.

As for `CCCc1nc2c3cnn(-c4cccc(Cl)c4)c3ncn2n1`, the max dye-equivalent concentration result is “inactive”.

Consider `Cc1ccc(-c2nnn(CC(=O)N(CCO)C(C(=O)NC(C)(C)C)c3ccncc3)n2)cc1` (configuration not stated), for which the max dye-equivalent concentration result was “inactive”.

For the compound `Cn1c(SCc2c(F)cccc2Cl)nnc1-c1cnccn1`, the max dye-equivalent concentration was 17 nM (active).

Regarding `Cc1cc(O)ccc1-c1cnc2ccccc2n1`, the max dye-equivalent concentration entry was “inactive”.

As for `Cc1ccc(NC(=O)Cn2nc(C)c3ccccc3c2=O)c(C)c1`, the max dye-equivalent concentration entry was “inactive”.

On to `COCCCNC(=O)C1CC(=O)N(c2ccc(C)cc2)C1` (configuration not stated), for which the max dye-equivalent concentration entry is “inactive”.

For the compound `Cc1ccccc1Nc1nnc(C)c(=O)[nH]1`, the max dye-equivalent concentration entry was “inactive”.

In the case of `O=C1CCCC2=C1C(c1cccs1)n1nc(SCc3ccccc3)nc1N2` (configuration not stated), the max dye-equivalent concentration is 110 nM (active).

For the compound `Cc1ccccc1N1CC(c2nc3ccccc3[nH]2)CC1=O` (configuration not stated), the max dye-equivalent concentration result was “inactive”.

As to `CCN(CCCCOC(=O)c1ccc(OC)c(OC)c1)C(C)Cc1ccc(OC)cc1` (configuration not stated), the max dye-equivalent concentration result was “inactive”.

Turning to `O=C(Nc1ccc2c(c1)OCCO2)C1CCCN(c2ncccn2)C1` (configuration not stated), the max dye-equivalent concentration entry is “inactive”.

`COCCCn1c(CCC(=O)O)ccc1-c1ccc(F)cc1`: the max dye-equivalent concentration was 1600 nM (active).

With `COc1cccc(-c2nnc(N(C)C(=O)c3ccno3)s2)c1`, the max dye-equivalent concentration is 34 nM (active).

As for `COc1ccc(OC)c(C(c2nnnn2C(C)(C)C)N2CCc3ccccc3C2)c1` (configuration not stated), the max dye-equivalent concentration entry is “inactive”.

Regarding `COc1ccccc1CNc1ncncc1-c1cccnc1`, the max dye-equivalent concentration entry is “inactive”.

Turning to `CCOC(=O)c1ccc(NC(=O)CS(=O)(=O)c2cn(CC)c3ccccc23)cc1`, the max dye-equivalent concentration entry was “inactive”.

As for `Cc1ccc(-n2nc(-c3ccco3)cc2C(=O)NCc2cccnc2)cc1`, the max dye-equivalent concentration entry was “inactive”.

Regarding `Cc1cc(C)cc(NC(=O)C2CCN(c3nc(C)cc(C)n3)CC2)c1`, the max dye-equivalent concentration result was “inactive”.

In the case of `COCc1nc2ccccc2n1Cc1ccccc1Br`, the max dye-equivalent concentration result was “inactive”.

For the compound `COc1ccc(Oc2ncc3nc(C)c(=O)n(-c4ccccc4)c3n2)cc1`, the max dye-equivalent concentration result is “inactive”.

On to `CCn1cc(C(=O)NCc2ccc3c(c2)OCO3)c2cc(OC)c(OC)cc2c1=O`, for which the max dye-equivalent concentration entry was “inactive”.

Turning to `Cc1cccc(Cn2c(N3CCN(c4ccccc4)CC3)nc3c2c(=O)n(C)c(=O)n3C)c1`, the max dye-equivalent concentration result is “inactive”.

As to `CCOP1(=O)C=C(C(C)(C)C)OC1c1ccc(F)cc1` (configuration not stated), the max dye-equivalent concentration entry was “inactive”.

On to `CC1(C)CCCC2=C1CC1C(=O)N(c3ccccc3)C(=O)C1C2` (configuration not stated), for which the max dye-equivalent concentration result was “inactive”.

On to `Cc1ccccc1CSc1nnc(-c2ccccn2)n1N`, for which the max dye-equivalent concentration result was “inactive”.

The values above are taken from PubChem BioAssay AID589 (National Center for Advancing Translational Sciences (NCATS), 2007).
